For 24 compounds, Potency results are on record in PubChem BioAssay (NCATS).

SMILES strings stand for the structures. Several values for one entry are separate records, joined by “and”; a condition that tells them apart may be missing. Equal values may be shown once. Results filed as inconclusive are left out. Activity calls are given as the source filed them. Unless noted, calls follow the shape of the full dose curve.

The nature of assay [1]: qHTS for Inhibitors of the Functional Ribonucleoprotein Complex (vRNP) of Lassa (LASV) Arenavirus: LASV Primary Screen - GLuc reporter signal (AID 1347082; calls by dose curve; tested in HEK293 reporter line; also: nearly all actives have a fitted effect of over 60% in size; also: potency is read from the fitted curve at half-maximal effect). Particulars: LASV minigenome vRNP, Gaussia luciferase reporter; series mostly up to 57.5 µM. In general terms: In qHTS, concentration-response curves come from the screen itself.
Assay [2] deals with Nucleoprotein (Lymphocytic choriomeningitis virus (strain Armstrong)) (UniProt P09992). Description: qHTS for Inhibitors of the Functional Ribonucleoprotein Complex (vRNP) of Lymphocytic Choriomeningitis Arenaviruses (LCMV): LCMV Primary Screen - GLuc reporter signal (AID 1347086). Also: nearly all actives have a fitted effect of over 70% in size. Also: potency is read from the fitted curve at half-maximal effect. The settings on record: LCMV minigenome vRNP cell assay, Gaussia luciferase reporter; series mostly up to 57.5 µM.

Assay [3] can be described thus: qHTS for Inhibitors of the Functional Ribonucleoprotein Complex (vRNP) of Lassa (LASV) Arenavirus: Viability assay - alamar blue signal for LASV Primary Screen (AID 1347083; calls by dose curve; tested in HEK293 reporter line; also: nearly all actives have a fitted effect of over 80% in size; also: potency is read from the fitted curve at half-maximal effect). The settings on record: cell viability, alamar blue fluorescence (LASV minigenome counter-screen); series mostly up to 57.5 µM.
Assay [4] is described as follows: qHTS for Inhibitors of the Functional Ribonucleoprotein Complex (vRNP) of Lymphocytic Choriomeningitis Arenaviruses (LCMV): Viability assay - alamar blue signal for LCMV Primary Screen (AID 1347085; calls by dose curve; tested in HEK293 reporter line; also: nearly all actives have a fitted effect of over 80% in size; also: potency is read from the fitted curve at half-maximal effect). The settings on record: alamar blue viability counter-screen, LCMV vRNP screen cells; series mostly up to 57.5 µM.
Assay [5] in a line: qHTS of pediatric cancer cell lines to identify multiple opportunities for drug repurposing: Primary screen for TC32 cells (AID 1347089; active = well fitted cell-killing curve with a large enough effect; also: nearly all actives have a fitted effect of over 60% in size). Particulars: TC32 Ewing sarcoma viability, CellTiter-Glo luminescence, 48 h; series mostly up to 45.8 µM. A digest of the protocol:
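In the primary qHTS, MIPE compounds were tested at 11 concentrations (0.78 nM to 46 µM) and NPC compounds at 8 (0.59 nM to 46 µM) on TC32 cells for 48 h. CellTiter-Glo luminescence gave viability.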

The nature of assay [6]: qHTS of pediatric cancer cell lines to identify multiple opportunities for drug repurposing: Primary screen for DAOY cells (AID 1347090; active = well fitted cell-killing curve with a large enough effect; also: potency is read from the fitted curve at half-maximal effect; nearly all actives have a fitted effect of over 55% in size). The settings on record: DAOY medulloblastoma viability, CellTiter-Glo luminescence, 48 h; series mostly up to 46 µM. A digest of the protocol:
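Eight- or eleven-point concentration series, 48 h treatment at 37 degrees C in growth media; readout CellTiter-Glo luminescence. Potency and efficacy were taken from the concentration-response curves.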

Nucleoprotein (Lymphocytic choriomeningitis virus (strain Armstrong)), sequence (P09992 whole entry, looked up): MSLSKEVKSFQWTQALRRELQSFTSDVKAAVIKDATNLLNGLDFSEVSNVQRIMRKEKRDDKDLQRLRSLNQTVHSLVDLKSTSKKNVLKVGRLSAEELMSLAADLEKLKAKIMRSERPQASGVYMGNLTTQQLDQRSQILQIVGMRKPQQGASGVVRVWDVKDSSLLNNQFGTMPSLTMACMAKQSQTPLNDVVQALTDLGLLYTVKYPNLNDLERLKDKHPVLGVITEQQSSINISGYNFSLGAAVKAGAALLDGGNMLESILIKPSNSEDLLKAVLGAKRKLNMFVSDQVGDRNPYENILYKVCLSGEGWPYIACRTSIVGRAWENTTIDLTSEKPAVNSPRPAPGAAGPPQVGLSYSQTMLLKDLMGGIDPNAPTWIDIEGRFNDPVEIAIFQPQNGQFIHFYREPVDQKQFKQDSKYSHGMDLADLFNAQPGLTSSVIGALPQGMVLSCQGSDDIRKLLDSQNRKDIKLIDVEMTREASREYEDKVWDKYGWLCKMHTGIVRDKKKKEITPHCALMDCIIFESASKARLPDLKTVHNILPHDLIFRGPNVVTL

As to `CNS(=O)(=O)CCc1ccc2[nH]cc(C3CCN(C)CC3)c2c1`, the Potency entry in assay [1] and in assay [2] was “inactive” throughout.

As to `COc1cc(Nc2c(C#N)cnc3cc(OCCCN4CCN(C)CC4)c(OC)cc23)c(Cl)cc1Cl`, the Potency in assay [3] is 1.09 µM (active). The Potency result in assay [2] was “inactive”.

In the case of `CS(=O)c1ccc(-c2nc(-c3ccc(F)cc3)c(-c3ccncc3)[nH]2)cc1` (centres undefined), the Potency entry in assay [1], in assay [4] and in assay [2] was “inactive” throughout.

On to `CS(=O)(=O)CCNCc1ccc(-c2ccc3ncnc(Nc4ccc(OCc5cccc(F)c5)c(Cl)c4)c3c2)o1`, for which the Potency is 0.432 µM (active) in assay [3], 137 nM (active) in assay [4] and 0.769 µM (active) in assay [2].

Regarding `Cc1cc2c(C(C)C)c(O)c(O)c(C=O)c2c(O)c1-c1c(C)cc2c(C(C)C)c(O)c(O)c(C=O)c2c1O`, the Potency in assay [3] is 30.6 µM (active). The Potency result in assay [4] is “inactive”.

Turning to `COc1cc(NCc2ccc3nc(N)nc(N)c3c2C)cc(OC)c1OC`, the Potency entry in assay [1] and in assay [2] was “inactive” each time.

With `CNC(=O)c1cc(Oc2ccc(NC(=O)Nc3ccc(Cl)c(C(F)(F)F)c3)cc2)ccn1`, the Potency in assay [1] was 38.5 µM (active); in assay [4], 17200 nM (active).

In the case of `CC1(CN2CCC(n3c(=O)[nH]c4ccccc43)CC2)OCc2ccccc2-n2cccc21` (centres undefined), the Potency entry in assay [1], in assay [4] and in assay [2] was “inactive” each time.

Take `C#C[C@]1(O)CC[C@H]2[C@@H]3CCC4=Cc5oncc5C[C@]4(C)[C@H]3CC[C@@]21C`: the Potency result in assay [1], in assay [4] and in assay [2] was “inactive” each time.

For `CC(C)c1nc(CN(C)C(=O)N[C@H](C(=O)N[C@@H](Cc2ccccc2)C[C@H](O)[C@H](Cc2ccccc2)NC(=O)OCc2cncs2)C(C)C)cs1`, the Potency result in assay [1], in assay [4] and in assay [2] was “inactive” each time.

Regarding `O=C(C1CCCCC1)N1CC(=O)N2CCc3ccccc3C2C1` (centres undefined), the Potency entry in assay [1], in assay [4] and in assay [2] was “inactive” each time.

For `Nc1nc(N)c2nc(-c3ccccc3)c(N)nc2n1`, the Potency entry in assay [1] and in assay [2] was “inactive” in each case.

As to `CC1(C)O[C@@H]2[C@@H](CO[C@@]3(COS(N)(=O)=O)OC(C)(C)O[C@@H]23)O1`, the Potency entry in assay [1], in assay [4] and in assay [2] was “inactive” each time.

In the case of `CO[C@@]12[C@H](COC(N)=O)C3=C(C(=O)C(C)=C(N)C3=O)N1C[C@@H]1N[C@@H]12`, the Potency result in assay [1] and in assay [2] was “inactive” throughout.

Regarding `Cc1ccc(-n2nc(C(C)(C)C)cc2NC(=O)Nc2ccc(OCCN3CCOCC3)c3ccccc23)cc1`, the Potency result in assay [1] and in assay [2] was “inactive” each time.

Regarding `Nc1nc2c(ncn2COC(CO)CO)c(=O)[nH]1`, the Potency result in assay [1] and in assay [2] was “inactive” throughout.

With `CCC(=O)C(CC(C)N(C)C)(c1ccccc1)c1ccccc1` (centres undefined), the Potency entry in assay [1], in assay [4], in assay [2] and in assay [5] was “inactive” each time. The Potency in assay [6] was 34.7 µM (active).

`O=C(c1ccccc1)c1ccc2n1CCC2C(=O)O` (centres undefined): the Potency entry in assay [1], in assay [4] and in assay [2] was “inactive” in each case.

For the compound `O=C1c2c(O)ccc(O)c2C(=O)c2c(NCCNCCO)ccc(NCCNCCO)c21`, the Potency is 685 nM (active) and 891 nM (active) and 1.78 µM (active) in assay [3]; 1.37 µM (active) and 1.26 µM (active) in assay [4]; 4.32 µM (active) in assay [2].

Take `Cc1ccc(S(=O)(=O)NC(=O)NN2CC3CCCC3C2)cc1` (centres undefined): the Potency entry in assay [4] and in assay [2] was “inactive” each time.

Turning to `CCc1nn(CCCN2CCN(c3cccc(Cl)c3)CC2)c(=O)n1CCOc1ccccc1`, the Potency result in assay [4] was “inactive”.

Turning to `NC1[C@H]2CN(c3nc4c(cc3F)c(=O)c(C(=O)O)cn4-c3ccc(F)cc3F)C[C@@H]12` (some centres undefined), the Potency result in assay [1] and in assay [2] was “inactive” throughout.

With `CC1=C(/C=C/C(C)=C/C=C/C(C)=C/C(=O)Nc2ccc(O)cc2)C(C)(C)CCC1`, the Potency in assay [2] was 8.91 µM (active).

`CCC1=C[C@@H]2CN(C1)Cc1c([nH]c3ccccc13)[C@@](C(=O)OC)(c1cc3c(cc1OC)N(C)[C@H]1[C@@](O)(C(=O)OC)[C@H](OC(C)=O)[C@]4(CC)C=CCN5CC[C@]31[C@@H]54)C2`: the Potency entry in assay [3], in assay [4] and in assay [2] was “inactive” throughout.
